# Test results taken from PubChem BioAssay (NCI).
# Where “and” joins values, the source holds several entries; their conditions need not be identical. Identical values can stand only once. This is part of a sample that, as a whole, favours compounds with a hit. Of some 83,000 tested, about 20% had one in any assay.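 Growth was measured after 48 h exposure to one concentration of compound in 96-well plates. Values under 10 count as active.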 Calls of active or inactive are those of the source.
# Test system: MDA-MB-468 breast
# Test: NCI-60 one-dose screen, 48 h (100 = growth as untreated, 0 = no growth, -100 = all killed)
# Settings: 10 µM unless noted
row,Compound,growth
1,Cc1ccc(NC2=N[C@]34CC(=O)CC[C@]3(C)[C@H]3CC[C@]5(C)C(=O)CC[C@H]5[C@@H]3C[C@@H]4S2)c(C)c1,17% (inactive)
2,CNC(=O)Oc1ccccc1-c1ccccc1,113% (inactive)
3,Cc1ccc(S(=O)(=O)C(Cl)(Cl)Cl)cc1,99.8% (inactive)
4,O=C(O)C1[O][Sb][O]C1C(=O)O (centres undefined),95.7% (inactive)
5,COC(=O)[C@H](Cc1ccccc1)NNC(=O)c1csc([C@@H](C[C@H](C(C)C)N(C)C(=O)[C@@H](NC(=O)[C@H]2CCCCN2C)C2CC2)OC(C)=O)n1,-11.2% (active)
6,CC/C(=C/c1ccc(OC)cc1OC)[N+](=O)[O-],-6.94% (active)
7,CN1CCc2cc3c(cc2C1O)OCO3 (centres undefined),99.4% (inactive) and 108% (inactive)
8,NC(=O)C(Br)c1ccccc1 (centres undefined),57.5% (inactive)
9,COC(=O)[C@@H](C)C[C@H](Cc1ccccc1)NC(=O)c1csc([C@@H](C[C@H](C(C)C)N(C)C(=O)[C@@H](NC(=O)[C@H]2CCCCN2C)C(C(F)(F)F)C(F)(F)F)OC(C)=O)n1,51.7% (inactive)
10,O=C(Nc1ccc([N+](=O)[O-])cc1)C(Cl)(Cl)Cl,96.5% (inactive)
11,NC(=O)c1c(Br)c(Br)c(Br)c(Br)c1C(=O)O (tested in a mixture with another compound),93.7% (inactive) and 101% (inactive)
12,CCC(C)/C=C(C)/C=C/C(=O)c1c(O)c(-c2ccc(O)cc2)c[nH]c1=O (centres undefined),30.3% (inactive)
13,CCC1(C)CC(CCNCc2ccccc2O)(c2ccc(C)cc2)CCO1 (centres undefined),110% (inactive)
14,CNC(=O)Oc1cc(C(C)C)ccc1Sc1ccc(C(C)C)cc1OC(=O)NC,56.5% (inactive)
15,CC1=C2C(=C[C@@](C)(COC(=O)c3ccc(S(=O)(=O)F)cc3)[C@@H]2O)C(=O)[C@](C)(O)C12CC2,-78.8% (active)
16,Cc1cc[c-]cc1.Fc1c[c-]c(-c2ccccn2)c(F)c1.N#CCC[PH+](CCC#N)c1ccccc1.[Pt+2],37% (inactive)
17,CC[C@H](C)[C@H](NC(=O)[C@H]1CCCCN1C)C(=O)N(C)[C@H](C[C@@H](OC(C)=O)c1cccc(C(=O)N[C@@H](Cc2ccccc2)C[C@H](C)C(=O)O)n1)C(C)C,31.2% (inactive)
18,O=C(O)c1ccc([S-])cc1.[Au+].c1ccc(CN2[CH-]N(Cc3ccccc3)C(c3ccccc3)=C2c2ccccc2)cc1,-63.2% (active)
19,Nc1nc(=S)nc(N)[nH]1,99.3% (inactive)
20,COC(=O)[C@@H](C)C[C@H](Cc1cn(C)c2ccccc12)NC(=O)c1csc([C@@H](C[C@H](C(C)C)N(C)C(=O)[C@@H](NC(=O)[C@H]2CCCCN2C)C(C)C)OC(C)=O)n1,28.6% (inactive)

row,Compound,growth
1,O=[N+]([O-])c1cc(Br)c(O)c(Br)c1,99.4% (inactive)
2,COc1cc(C2=NN(c3ccccc3)C(c3sc(N(CCCl)CCCl)nc3Cl)C2)cc(OC)c1OC (centres undefined),87.9% (inactive)
3,COC(=O)[C@@H](C)C[C@H](Cc1ccccc1)NC(=O)c1csc(CC[C@H](C(C)C)N(C)C(=O)[C@@H](NC(=O)[C@H]2CCCCN2C)C(C)C)n1,8.45% (active)
4,NC1CCc2cc(O)c(O)cc2C1 (centres undefined),66% (inactive)
5,Cc1ccc(CNc2nc3ccc(OC/C(=C/F)CN)cc3o2)cn1,109% (inactive)
6,Clc1ccc(SSC(Cl)(Cl)Cl)cc1,104% (inactive)
7,CCCCCCCCC(CO)NCCc1ccccc1 (centres undefined),100% (inactive)
8,CCC(=O)Nc1ccc(Cl)c(Cl)c1,101% (inactive)
9,CCN1C(=O)NC(=O)C(C)(N2C(=O)c3c(F)c(F)c(F)c(F)c3C2=O)C1=O (centres undefined),-6.73% (active)
10,CCOC(=O)CCC(NC(=O)C(Cc1ccc(N(CCCl)CCCl)cc1)NC=O)C(=O)OCC (centres undefined),-89.3% (active)
11,C(=NC1CCCCC1)=NC1CCCCC1,103% (inactive) and -21.2% (active)
12,C[As](=O)(O)c1ccc(C(=O)O)cc1,99.8% (inactive)
13,COC(C)(C)CCC[C@H](C)C/C=C/C(C)=C/C(=O)OC(C)C,86.7% (inactive)
14,COc1ccc(C(c2ccc(OC)cc2)C(Cl)(Cl)Cl)cc1,18% (inactive)
15,CN(CCCCN(C)CCOS(C)(=O)=O)CCOS(C)(=O)=O,76.9% (inactive)
16,Clc1cccc(Cl)c1Cl,107% (inactive)
17,COc1cc(/C=N/C2=C(C#N)C(c3ccco3)c3c(c4cc(C)ccc4oc3=O)O2)cc(OC)c1OC (centres undefined),109% (inactive)
18,CCCCCCCC[N+](C)(CCCCCCCC)CCCCCCCC,-90.1% (active)
19,Oc1ccc2c3c1OC1[C@@H](O)CC[C@@]4(O)[C@@H](C2)N(CC2CCC2)CC[C@]314 (some centres undefined),99.8% (inactive)
